Assay outcomes: PubChem BioAssay, National Center for Advancing Translational Sciences (NCATS)
Only some compounds are listed: those with a hit (about 7.3% of all), similar ones and a draw of the others.
FMDV inh = antivirals against foot and mouth disease virus | 410,000 tested, 1.2% active | FMDV antiviral cell-based qHTS | Potency, µM (titrated, usually from 57.9 µM), for the others: at the highest dose activity change, negative = inhibition, usual class: inhibitors; calls by dose curve; tested in HEK293T cells; also: read-out not given here; potency is read from the fitted curve at half-maximal effect; nearly all actives have a fitted effect of over 45% in size
HCV inh = blocks hepatitis C virus; 340,000 tested, 3.4% active; Huh7.5.1 HCVcc-Cre infection, luciferase reporter, 44 h; Potency, µM (series often up to 41.8 µM), inactives show top-dose activity change, negative = inhibition, most hits filed as inhibitors; also: potency is read from the fitted curve at half-maximal effect
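After 44 h co-culture of compound, cells and HCVcc-Cre (~0.5 moi), substrate is added for 15 min at room temperature and luciferase measured over 15 sec. Cells were seeded at 1,000/well and pre-cultured 4 h.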
AmpC inh no detg = inhibitors of E. coli AmpC beta-lactamase without detergent | P00811 | AmpC nitrocefin hydrolysis, absorbance 480 nm, 0.0001% Triton | Potency, µM (series often up to 57.1 µM), inactives show top-dose activity change, negative = inhibition, hits mostly inhibitors | 330,000 tested, 0.52% active | AID 485341;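 also: potency is read from the fitted curve at half-maximal effect; plate controls were no compound for no effect and no enzyme for full effect; nearly all actives have a fitted effect of over 20% in size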
Target sequence (P00811 whole entry, looked up): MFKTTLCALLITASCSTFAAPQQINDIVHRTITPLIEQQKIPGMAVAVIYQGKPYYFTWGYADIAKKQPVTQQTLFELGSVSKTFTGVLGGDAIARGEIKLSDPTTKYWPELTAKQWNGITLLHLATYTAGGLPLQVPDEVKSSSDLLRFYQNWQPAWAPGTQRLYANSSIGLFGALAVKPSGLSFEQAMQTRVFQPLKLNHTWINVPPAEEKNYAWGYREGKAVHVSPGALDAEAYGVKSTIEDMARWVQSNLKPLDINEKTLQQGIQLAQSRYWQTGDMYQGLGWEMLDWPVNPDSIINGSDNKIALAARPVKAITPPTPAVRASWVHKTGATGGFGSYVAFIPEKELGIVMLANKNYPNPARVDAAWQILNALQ
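20 mM phosphate pH 7.0 + 0.01% (detergent screen) or 0.0001% Triton X-100; 5.3 nM AmpC reagent; cpd preinc 15 min RT; nitrocefin (800 uM stock) to start; A480 q20 s × 4 min; Activity was normalised to no-enzyme and no-compound control wells.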
HCMV antiviral = human cytomegalovirus inhibition; HFF cells, HCMV-luciferase reporter, 72 h; active compounds read low; activity change, negative = inhibition, % at 57.5 µM; 410,000 tested, 4.5% active; in the data active = activity change below about -60%; inconclusive = no clear call, values can overlap the other calls; inactive = above about -39%
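HFF cells seeded 16 h at 37C, treated with compounds, infected with luciferase-reporter HCMV at MOI 1 PFU/cell; luciferase read at 72 h post infection, normalized to buffer-only and Salinomycin controls.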
AmpC detergent = blocks E. coli AmpC beta-lactamase in detergent assay | Potency, µM (series often up to 114 µM), for the others: at the top dose activity change, negative = inhibition, actives largely listed as inhibitors | AmpC hydrolysis of nitrocefin, absorbance 480 nm, 0.01% Triton | 370,000 tested, 0.041% active | AID 485294 | P00811;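 also: potency is read from the fitted curve at half-maximal effect; 0% = no-compound wells and -100% = no-enzyme wells; nearly all actives have a fitted effect of over 25% in size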
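AmpC (5.3 nM in the dispensed reagent) in 20 mM phosphate pH 7.0 with 0.01% (detergent screen) or 0.0001% Triton X-100 was preincubated with compounds for 15 min at room temperature. Nitrocefin was then added from an 800 uM solution, and hydrolysis was followed at 480 nm.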
Active calls of the source: *; ? = inconclusive; . = no result given. Unless noted, calls follow the shape of the dose curve; as a rule, active = well fitted curve in the direction sought with a large enough effect; inconclusive = small, poorly fitted or top-dose-only effect, or another doubt; inactive = no such curve, though single readings can be large; an effect the other way counts as inactive or inconclusive. Unless noted, % is scaled to controls: 0 for no effect and ±100 for the full control effect.

SMILES | FMDV inh | HCV inh | AmpC inh no detg | HCMV antiviral | AmpC detergent
C=CCN(c1ccccc1)S(=O)(=O)c1cccc(C(=O)Nc2nnc(SCC)s2)c1 | -20% | -6% | -54% | -62* | -25%
COC(=O)C1=C(C)N(Cc2cccc(C(F)(F)F)c2)C(=NCc2ccccc2C(F)(F)F)NC1c1cccc(F)c1 (stereo unspecified) | . | . | . | -78* | .
Cc1cc(Br)ccc1NC(=O)CNC(=O)c1cnn(C)c1 | -1% | 16% | -3% | 29 | 5%
COc1ccc(CCNC(=O)COc2ccc(C)nc2[N+](=O)[O-])cc1 | 1% | -4% | 5% | -30 | -4%
COc1cccc(C(C)(O)c2nc(-c3ccc(N(C)C)cc3)cs2)c1 (stereo unspecified) | -7% | . | . | -74* | .
Cc1cc(C(=O)CSc2nc(N)cc(N)n2)c(C)n1CCc1ccc(F)cc1 | 25µM* | ? | -55% | ? | -2%
CC(C)CNS(=O)(=O)c1ccc(S(=O)(=O)N2CCN(C3CCCC3)CC2)cc1 | -13% | -10% | -7% | -101* | ?
CCOc1cc(C(=O)O/N=C(\N)c2ccccn2)cc(OCC)c1OCC | -7% | ? | 60% | 45 | -7%
CCS(=O)(=O)Nc1cc(C(=O)N2CCC[C@H]2CO)c2c(c1)nc(-c1ccccc1)n2C | 3% | . | . | . | .
COc1ccc(N2CCN(c3c(S(=O)(=O)c4ccccc4)cnc4ccc(OC)cc34)CC2)cc1 | 0% | 11µM* | 12% | ? | -8%
Cc1ccc(/C=C/c2onc(C)c2S(=O)(=O)N2CCC(C(=O)Nc3ccc(Br)c(C)c3)CC2)cc1 | -16% | . | . | 6 | -10%
CN(C(=O)COC(=O)COc1ccc(Cl)cc1Cl)c1c(N)n(Cc2ccccc2)c(=O)[nH]c1=O | -11% | 9% | -28% | -9 | ?
Cc1c(C(=O)NCc2cccc([N+](=O)[O-])c2)sc(=O)n1Cc1cccc(F)c1 | -8% | . | . | -61* | .
O=C(O)CCNc1ccc(NCCC(=O)O)c2c1C(=O)c1ccccc1C2=O | ? | -8% | -33% | -72* | -13%
CCOc1ccc(OCCC(=O)Nc2cccc(S(=O)(=O)N3CCCC3)c2)cc1 | 0% | 11µM* | -50% | -32 | -19%
CCCCNc1c(-c2ccc(SC(C)CC)c(OC)c2)nc2ccc(Cl)cn12 (stereo unspecified) | 0% | -4% | -19% | -16 | .
Oc1[nH]c(N=C2N=c3ccccc3=N2)c2ccccc12 | 10% | -26% | -32% | -97* | -10%
CCOC(=O)C1CCN(c2cc3c(cc2NC(=O)c2ccccc2Cl)n(C)c(=O)n3C)CC1 | -29% | ? | 209% | 10 | -14%
COc1cccc(C(=O)Nc2nc3c(s2)CCCC3)c1 | -30% | . | . | 52 | 17%
Fc1ccc(CN2CCN(c3ncnc4scc(-c5ccccc5)c34)CC2)cc1 | ? | ? | 67% | -74* | -8%
Cc1ncc2c(c1CNC(=O)CN1CCCCC1)CCN(C(=O)c1ccc(F)cc1Cl)C2 | 5% | . | . | . | .
COc1ccc(NCc2ccsc2)cc1 | 30% | 12% | -6% | -16 | 3%
CCOc1ccc(CN(C)C(=O)c2ccc3c(c2)NC(=O)C(C)S3)cc1OC (stereo unspecified) | ? | 13µM* | 66% | -18 | -1%
COc1ccc(C(=O)N2CCC3(CCN(Cc4nccs4)CC3)CC2)cc1 | -13% | . | . | . | .
Cc1ccccc1-n1ncc2c1CC(C)(C)CC2NC(=O)CCN1Cc2ccccc2C1=O (stereo unspecified) | 2% | -13% | 126% | -8 | -1%
COc1ccc(-c2noc(-c3ccccc3C(=O)Nc3cccnc3)n2)cc1OC | . | 8.9µM* | 76% | -5 | 4%
Cc1ccnc(NC(c2cc(C)ccc2O)c2ccc3cccnc3c2O)c1 (stereo unspecified) | 0% | . | . | 110 | 7%
CCn1c(SCC(=O)Nc2nc(-c3ccc(C)cc3)cs2)nnc1-c1ccccc1O | 16µM* | 6.3µM* | -8% | -70* | 6%
C[C@H](CO)N1C[C@H](C)[C@@H](CN(C)C(=O)Nc2ccc(C(F)(F)F)cc2)OCc2cn(nn2)CCCC1=O | . | . | . | -6 | .
